phage Ecoli inh: E. coli growth loss with phage present | growth absorbance | inhibition, % at 11.9 µM | 0.26% of 360,000 active | AID 651602; in the data active = inhibition above about 11%
E coli growth-1: E. coli growth inhibition | Escherichia coli growth, OD600, 23 h; stronger effect = lower value | OD600 absorbance (concentration not given with the values) | 0.21% of 330,000 active;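 active = OD600 absorbance below the run mean of sample wells minus 3.6 SD, in any replicate, cut at about 0.56 in these data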
E coli growth-2: bacterial growth inhibition, counter-screen for AddAB inhibitors. 0.27% of 330,000 active. AID 449728. E. coli V3065 growth, OD600 absorbance, 18 h. inhibition, % at 11.9 µM;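 active = inhibition above the campaign's mean inhibition across all tested compounds plus 3 SD, cut at about 9.9% in these data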;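 note: uninfected addAB+ strain grown without phage in ampicillin broth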
Tat transport: inhibitors of E. coli Tat protein transport | inhibition, % at 10 µM | 0.036% of 340,000 active | E. coli MC4100 TorA-mCherry Tat export, fluorescence | AID 488895;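 active = mean replicate inhibition at least 50% and at least half of replicates individually reaching 50%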;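 note: exported cargo escapes ClpAP degradation while cytoplasmic cargo is degraded and loses fluorescence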
AddAB inh: less growth of phage-infected E. coli with AddAB. E. coli expressing H. pylori AddAB, absorbance growth. inhibition, % at 11.9 µM. 0.29% of 330,000 active. AID 435030; in the data active = inhibition above about 12%
AddAB conf: growth loss of T4-infected E. coli expressing H. pylori AddAB, confirmed. inhibition, % at 11.9 µM. E. coli V3065 expressing H. pylori AddAB, T4 phage, OD; T4 phage with gene 2 nonsense mutations. 64% of 880 active. shares compounds with AddAB inh;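 active = mean inhibition above a set limit taken from the earlier primary screen, cut at about 13% in these data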;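 note: higher means less bacterial growth since AddAB block lets phage replicate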
RecBCD counter: AddAB counter-screen: growth loss of RecBCD+ E. coli infected with mutant T4 phage; shares compounds with AddAB inh; E. coli V66 + mutant T4 phage, OD growth; inhibition, % at 11.9 µM; 73% of 880 active; AID 488955;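 active = mean inhibition above the mean of solvent-only control wells plus 3 SD, cut at about 4% in these data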;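 note: optical density read after an 18 h incubation at 37 °C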
Bact viability: counter-screen for AddAB inhibitors: inhibitors of bacterial viability; absorbance (AddAB counterscreen); AID 488956; inhibition, % at 11.9 µM; shares compounds with AddAB inh; 35% of 880 active; in the data active = inhibition above about 25%
RecBCD conf: confirmation: growth loss of phage-infected RecBCD+ E. coli (RecBCD inhibitor screen). 45% of 890 active. inhibition, % at 11.9 µM. shares compounds with phage Ecoli inh. E. coli V66 + T4 2- phage, growth OD;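 active = mean inhibition over triplicates exceeding the hit threshold derived in the original primary screen, cut at about 11% in these data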
Ecoli viability: counter-screen for RecBCD inhibitors: inhibitors of bacterial viability. 29% of 890 active. shares compounds with phage Ecoli inh. E. coli viability, absorbance (OD) growth. AID 651983. inhibition, % at 11.9 µM; in the data active = inhibition above about 20%;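 note: E. coli strain V66 grown with compound alone and no phage infection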
AddAB counter: growth loss of phage-infected AddAB E. coli, RecBCD counter-screen; shares compounds with phage Ecoli inh; E. coli expressing H. pylori AddAB + T4 phage, OD growth; gene 2 mutant T4, recBCD-deleted host; inhibition, % at 11.9 µM; 45% of 890 active;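 active = mean inhibition above the solvent-only control wells' mean plus 3 SD, cut at about 22% in these data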;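 note: higher means less bacterial growth from phage killing when AddAB is blocked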
Of the large screens only hits and unclear results are named; the others gave an inactive call (follow-up assays come after a bar, where shown). Only some compounds are listed: those with a hit (about 0.51% of all), similar ones and a draw of the others.

CCn1cc(C(=O)N2CCN(c3ccc([N+](=O)[O-])cc3)CC2)c(=O)c2ccc(C)nc21	none
COc1ccc(OC2C=CC(c3ccccc3)OC2CON=CCC2C=CC(OC(C)=O)C(COC(C)=O)O2)cc1 (centres undefined)	none (no result: phage Ecoli inh, E coli growth-2, Tat transport, AddAB inh)
CC(=NNC(=O)c1cc(-c2ccc(C)s2)[nH]n1)c1ccncc1	none (no result: phage Ecoli inh, E coli growth-2, Tat transport, AddAB inh)
CCN(c1cccc(C)c1)S(=O)(=O)c1cccc2nsnc12	none
CCCCC(=O)NC(c1ccccc1)c1ccc2cccnc2c1O (centres undefined)	phage Ecoli inh 24, E coli growth-2 31, AddAB inh 26 (no result: E coli growth-1) | AddAB conf 27 | RecBCD counter 25 | Bact viability inactive | RecBCD conf 12 | Ecoli viability inactive | AddAB counter 29
COCCN=c1scc(-c2cccs2)n1N=C(C)c1ccco1	none (no result: phage Ecoli inh, E coli growth-2, Tat transport, AddAB inh)
COCCN=c1scc(-c2cccs2)n1/N=C/c1ccc(O)c(O)c1O	phage Ecoli inh 15, E coli growth-2 12, AddAB inh 15 (no result: E coli growth-1) | AddAB conf 14 | RecBCD counter 11 | Bact viability inactive | RecBCD conf inactive | Ecoli viability inactive | AddAB counter inactive
COc1ccc(C(=O)NC(=S)NNC(=O)c2ccccc2O)cc1	phage Ecoli inh 12, E coli growth-2 18, AddAB inh 15 | AddAB conf 19 | RecBCD counter 23 | Bact viability inactive | RecBCD conf 12 | Ecoli viability inactive | AddAB counter 22
[N-]=[N+]=NC1C[C@H](n2ccc(=O)[nH]c2=O)O[C@@H]1CO (some centres undefined)	phage Ecoli inh 32, E coli growth-2 38, AddAB inh 37 (no result: E coli growth-1) | AddAB conf 94 | RecBCD counter 20 | Bact viability 77 | RecBCD conf 41 | Ecoli viability 28 | AddAB counter 85
CCn1cc(C(=O)O)c(=O)c2cc(F)c(N3CCN(C(=S)Nc4ccccc4OC)CC3)cc21	phage Ecoli inh 99.7, E coli growth-1 0.0735, E coli growth-2 99.1, AddAB inh 97.5 | AddAB conf 98.5 | RecBCD counter 99.4 | Bact viability 98.9 | RecBCD conf 101.6 | Ecoli viability 102.9 | AddAB counter 101.7
CC(O)C1O[C@]2(C)CCCC1O2 (some centres undefined)	none (no result: phage Ecoli inh, E coli growth-2, Tat transport, AddAB inh)
Cc1ccc(C(=O)NNC(=O)c2cc3ccccc3cc2O)cc1	none
CCNC(=S)NN=Cc1sccc1C	none (no result: phage Ecoli inh, E coli growth-2, Tat transport, AddAB inh)
CCOC(C)=Nn1c2nc3ccccc3nc2c2c(=O)n(CC(C)C)c(C)nc21	none (no result: phage Ecoli inh, E coli growth-2, Tat transport, AddAB inh)
CCCC(=O)NC(c1ccco1)c1cc(Cl)c2cccnc2c1O (centres undefined)	phage Ecoli inh 21.2, E coli growth-2 14.2, AddAB inh 16.1 | AddAB conf 21.8 | RecBCD counter 20.9 | Bact viability inactive | RecBCD conf 10.9 | Ecoli viability inactive | AddAB counter 23.6
CC(C)OCC(O)CCc1n[nH]c(=S)n1-c1ccccc1 (centres undefined)	none
CCn1cc(C(=O)O)c(=O)c2cc(F)c(N3CCN(C(=S)NC(=O)c4ccc(F)c(F)c4)CC3)cc21	phage Ecoli inh 99, E coli growth-1 0.07, E coli growth-2 98, Tat transport 91, AddAB inh 98 | AddAB conf 100 | RecBCD counter 87 | Bact viability 99 | RecBCD conf 103 | Ecoli viability 103 | AddAB counter 104
CN(C)c1ccc(O)c2c1CC1CC3C(N(C)C)C(=O)C(C(N)=O)=C(O)[C@@]3(O)C(=O)C1=C2O (some centres undefined)	phage Ecoli inh 99, E coli growth-1 0.069, E coli growth-2 101, Tat transport 150, AddAB inh 99 | AddAB conf 98 | RecBCD counter 99 | Bact viability 100 | RecBCD conf 103 | Ecoli viability 105 | AddAB counter 104
O=C(Nc1cccnc1)c1ccc([N+](=O)[O-])s1	phage Ecoli inh 17, E coli growth-1 0.07, E coli growth-2 69, AddAB inh 99 | AddAB conf 100 | RecBCD counter 18 | Bact viability 47 | RecBCD conf inactive | Ecoli viability inactive | AddAB counter 86
C=CCc1cccc(/C=N/NC(=O)CNc2ccccc2OC)c1O	phage Ecoli inh 14, AddAB inh 13 (no result: E coli growth-1) | AddAB conf 16 | RecBCD counter 10 | Bact viability inactive | RecBCD conf inactive | Ecoli viability inactive | AddAB counter inactive
COc1ccc(C)cc1NC(=O)NNC(=O)c1cc2ccccc2cc1O	phage Ecoli inh 13, E coli growth-2 15, AddAB inh 16 | AddAB conf 17 | RecBCD counter 14 | Bact viability inactive | RecBCD conf inactive | Ecoli viability inactive | AddAB counter inactive
Cn1nnnc1SCC1=C(C(=O)O)N2C(=O)[C@@H](NC(=O)[C@H](O)c3ccccc3)[C@H]2SC1	none (no result: phage Ecoli inh, E coli growth-1)
Nc1ncc(-c2ccc([N+](=O)[O-])cc2)cn1	phage Ecoli inh 37.5, E coli growth-2 37.9, AddAB inh 39.0 (no result: E coli growth-1) | AddAB conf 44.1 | RecBCD counter 36.8 | Bact viability 47.5 | RecBCD conf 35.2 | Ecoli viability 40.7 | AddAB counter 51.0
O=C(O)/C=C/c1ccc([N+](=O)[O-])o1	phage Ecoli inh 18.1, E coli growth-1 0.401, E coli growth-2 72.6, AddAB inh 46.4 | AddAB conf 101.4 | RecBCD counter 16.5 | Bact viability 77.1 | RecBCD conf 19.5 | Ecoli viability inactive | AddAB counter 101.3
O=C(NN=C/C(Br)=C\c1ccccc1)c1ccc2nc[nH]c2c1	none (no result: phage Ecoli inh, E coli growth-2, Tat transport, AddAB inh)
CCCC(=O)NC(c1ccc(OC)cc1)c1ccc2cccnc2c1O (centres undefined)	phage Ecoli inh 31, E coli growth-2 30, AddAB inh 28 | AddAB conf 25 | RecBCD counter 25 | Bact viability inactive | RecBCD conf 16 | Ecoli viability 23 | AddAB counter 23
CSc1ccc(C=NNC(=O)c2ccc(C)c(C)c2)cc1	none (no result: phage Ecoli inh, E coli growth-2, Tat transport, AddAB inh)
O=C(Nc1nnc(-c2ccccc2)o1)c1ccc(Cl)cc1	phage Ecoli inh 24, E coli growth-1 0.33, AddAB inh 13 | AddAB conf 33 | RecBCD counter 27 | Bact viability inactive | RecBCD conf 18 | Ecoli viability 20 | AddAB counter inactive

Source: PubChem BioAssay
